Pol iota inh = qHTS for Inhibitors of Polymerase Iota | DNA polymerase iota (Homo sapiens), Q9UNA4 | Pol iota fluorescent replication assay, 10 min | Potency, µM (top dose mostly 115 µM), without a hit: at the top dose activity, negative = inhibition, hits mostly inhibitors | 390,000 compounds, 1% hits
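Pol iota at 10 nM preincubated 15 min with compounds at room temperature; reaction started with fluorescent substrate, 50 nM final. Fluorescence read kinetically at 0 and 10 min; buffer-only wells as negative control.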
POLB inh = qHTS Assay for Inhibitors of DNA Polymerase Beta; P06746; Pol beta primer extension/strand displacement, fluorescence kinetic; Potency, µM (top dose mostly 114 µM), for the others: top-dose activity change, negative = inhibition, most hits filed as inhibitors; 340,000 compounds, 1.3% hits; also: % is scaled to controls: 0 for no effect and ±100 for the full control effect
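Curves were derived by four-parameter Hill fits of normalized qHTS data. The kinetic fluorescent primer-extension read was taken at 0 and 10 min after 50 nM substrate, following a 15 min room-temperature preincubation of 10 nM enzyme with compounds.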
WRN helicase inh = qHTS for Inhibitors of WRN Helicase; Bifunctional 3'-5' exonuclease/ATP-dependent helicase WRN (Homo sapiens), Q14191; WRN helicase unwinding, fluorescent forked duplex, kinetic; Potency, µM (titrated, usually from 114 µM), without a hit: at the highest dose activity change, negative = inhibition, hits mostly inhibitors; 360,000 compounds, 0.46% hits; AID 651768, 2012; also: % is scaled to controls: 0 for no effect and ±100 for the full control effect; nearly all actives have a fitted effect of over 55% in size
Target sequence (Q14191 whole entry, looked up): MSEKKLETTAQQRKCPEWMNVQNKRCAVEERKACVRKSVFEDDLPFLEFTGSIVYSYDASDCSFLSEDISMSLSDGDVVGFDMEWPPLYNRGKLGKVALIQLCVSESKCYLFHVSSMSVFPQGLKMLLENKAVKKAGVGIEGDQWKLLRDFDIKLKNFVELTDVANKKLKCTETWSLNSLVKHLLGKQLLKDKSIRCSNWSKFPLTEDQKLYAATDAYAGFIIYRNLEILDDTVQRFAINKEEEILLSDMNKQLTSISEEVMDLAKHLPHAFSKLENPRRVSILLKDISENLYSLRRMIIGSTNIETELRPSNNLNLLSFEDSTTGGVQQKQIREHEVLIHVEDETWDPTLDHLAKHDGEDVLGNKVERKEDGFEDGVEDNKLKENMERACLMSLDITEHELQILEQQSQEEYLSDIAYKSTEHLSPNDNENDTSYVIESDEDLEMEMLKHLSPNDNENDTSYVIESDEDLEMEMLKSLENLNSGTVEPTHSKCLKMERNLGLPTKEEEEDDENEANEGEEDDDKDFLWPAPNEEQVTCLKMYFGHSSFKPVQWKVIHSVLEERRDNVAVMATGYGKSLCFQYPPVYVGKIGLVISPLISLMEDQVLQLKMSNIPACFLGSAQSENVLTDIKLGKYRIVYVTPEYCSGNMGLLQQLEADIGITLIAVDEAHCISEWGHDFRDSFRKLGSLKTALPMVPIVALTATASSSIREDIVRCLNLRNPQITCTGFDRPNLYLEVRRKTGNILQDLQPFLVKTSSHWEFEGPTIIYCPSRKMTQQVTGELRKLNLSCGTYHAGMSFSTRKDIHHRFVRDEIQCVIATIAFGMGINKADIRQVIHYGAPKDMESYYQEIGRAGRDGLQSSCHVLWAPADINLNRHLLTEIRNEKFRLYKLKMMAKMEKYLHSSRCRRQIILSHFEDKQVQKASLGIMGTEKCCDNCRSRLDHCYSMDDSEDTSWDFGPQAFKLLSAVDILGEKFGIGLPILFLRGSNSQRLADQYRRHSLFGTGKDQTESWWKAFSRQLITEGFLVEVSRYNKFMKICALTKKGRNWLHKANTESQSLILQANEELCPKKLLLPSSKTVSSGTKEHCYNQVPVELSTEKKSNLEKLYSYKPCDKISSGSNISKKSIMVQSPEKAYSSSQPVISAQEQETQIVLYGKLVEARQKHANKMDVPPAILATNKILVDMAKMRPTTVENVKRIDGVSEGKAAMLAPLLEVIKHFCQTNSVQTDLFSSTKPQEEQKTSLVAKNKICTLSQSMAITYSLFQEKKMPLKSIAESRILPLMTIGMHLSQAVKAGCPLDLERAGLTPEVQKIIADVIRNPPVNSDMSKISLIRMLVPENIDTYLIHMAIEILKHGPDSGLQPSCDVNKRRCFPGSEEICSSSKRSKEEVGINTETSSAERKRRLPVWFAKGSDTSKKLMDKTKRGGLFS
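Primary qHTS, 1536-well format. 20 nM WRN + compound, 15 min RT; start with 100 nM forked fluorophore/quencher duplex, 2 mM ATP (final); kinetic read ex 525/em 598 nm.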
Pol kappa inh = qHTS for Inhibitors of Polymerase Kappa; DNA polymerase kappa (Homo sapiens), Q9UBT6; purified Pol kappa, fluorescent DNA synthesis assay, 10 min; Potency, µM (titrated, usually from 107 µM), without a hit: at the top dose activity, negative = inhibition, hits mostly inhibitors; 400,000 compounds, 0.53% hits; AID 588579, 2011; also: % is scaled to controls: 0 for no effect and ±100 for the full control effect
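Enzyme at 10 nM met test compounds for 15 min at room temperature. Substrate addition (50 nM final) began the reaction, which was monitored by fluorescence at 0 and 10 min.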
Pol eta inh = qHTS for Inhibitors of Polymerase Eta; recombinant Pol eta, fluorescent DNA replication assay; 390,000 compounds, 1.2% hits; Potency, µM (series often up to 114 µM), for inactives: top-dose activity change, negative = inhibition, most hits filed as inhibitors; AID 588591, 2011; also: % is scaled to controls: 0 for no effect and ±100 for the full control effect
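Fluorescent replication assay: 50 nM final substrate added after a 15 min room-temperature compound preincubation with 10 nM enzyme. Signal taken at 0 min and again at 10 min.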
Numbers without * were called inactive; ! = not active in a repeat; [ ] = remark or other dose. Only some compounds are listed: those with a hit (about 2.3% of all), similar ones and a draw of the others. Calls follow the shape of the dose curve; as a rule, active = well fitted curve in the direction sought with a large enough effect; inconclusive = small, poorly fitted or top-dose-only effect, or another doubt; inactive = no such curve, though single readings can be large; an effect the other way counts as inactive or inconclusive. Potency is read from the fitted curve at half-maximal effect.

For O=C(CSc1nccn1-c1ccc(Cl)cc1)Nc1cccc2ccccc12 the results were Pol iota inh 15.9%, POLB inh 0.7%, Pol kappa inh -14.3%[60.1 µM] and Pol eta inh -10.9%.
COc1ccc(N(CC(=O)NCc2ccco2)S(C)(=O)=O)cc1 was read as Pol iota inh -8.5%, POLB inh 23.6%, WRN helicase inh -5.1%, Pol kappa inh -4.8% and Pol eta inh -8.6%.
Screening CCCN1CNc2c(c(=O)[nH]c(=S)n2CCC(C)C)C1 returned Pol iota inh -0.9% and Pol kappa inh -5.5%.
`CCN1/C(=C/c2cccc[n+]2C)Sc2ccc(OC)cc21` gave Pol iota inh inconclusive, POLB inh inconclusive, WRN helicase inh 2.9%[11.6 µM], Pol kappa inh -3.6% and Pol eta inh -11.5%.
Screening CCc1nnc(N/N=C\c2ccc(OC(C)=O)c(OC)c2)n1N returned Pol iota inh 2µM*, POLB inh -2.5%, WRN helicase inh -5.3%[11.6 µM], Pol kappa inh -31.0% and Pol eta inh 0.5%.
Screening COc1ccc(C(=O)CSc2nnc(-c3ccco3)n2CC2CCCO2)cc1 (stereo unspecified) returned Pol iota inh inconclusive, POLB inh 26.6%, WRN helicase inh 2.9%, Pol kappa inh -0.1% and Pol eta inh 3.0%.
For CC1CCCN(C(=S)SCC(=O)c2cc(Br)cc(Br)c2O)C1 (stereo unspecified) the results were Pol iota inh 22.4µM*, POLB inh 15.8µM*, WRN helicase inh 89.1µM*, Pol kappa inh 25.1µM* and Pol eta inh -16.8%.
Screening CN(C)c1ccc(/C=C/c2nc3ccccc3s2)cc1 returned Pol iota inh 89.1µM*!, POLB inh 26.5%, WRN helicase inh 5.4%, Pol kappa inh inconclusive and Pol eta inh -3.9%.
Cc1ccc(NC(=O)Cn2nc(C)n3cccc3c2=O)c(C)c1 was read as Pol iota inh -0.9%, POLB inh -6.1%, Pol kappa inh 4.2% and Pol eta inh -7.8%.
Screening C[C@H](C(=O)O)c1cccc(C(=O)c2ccccc2)c1 returned Pol iota inh 14.6%, WRN helicase inh 2.9%, Pol kappa inh 11.2µM*! and Pol eta inh -18.0%.
Cc1ccc(C)c(N2CCN(C(=O)c3c(C)oc4nc(C)nc(N5CCOCC5)c34)CC2)c1 was read as Pol iota inh 10.5%, POLB inh 13.1%, Pol kappa inh -3.6% and Pol eta inh -8.2%.
`O=C(CCc1nc2sc3c(c2c(=O)[nH]1)CCCC3)NCCOc1ccccc1` gave Pol iota inh inconclusive, WRN helicase inh -17.2%, Pol kappa inh -22.8% and Pol eta inh inconclusive.
`COc1cccc2c1CCCC2CCCN1CCN(C2CCCCC2)CC1` (stereo unspecified) gave Pol kappa inh 10.3%[60.1 µM].
`Cn1cc(/C=C2\SC(=S)N(NC(=O)c3cccc(Cl)c3)C2=O)c2ccccc21` gave Pol iota inh 20.3%, POLB inh 0.1%, WRN helicase inh 20µM*, Pol kappa inh 10.0% and Pol eta inh 13.8%.
For CC(C)CCN1C(=O)c2ccc(C(=O)Nc3cc(C(=O)O)cc(C(=O)O)c3)cc2C1=O the results were Pol iota inh 129.2%, POLB inh -1.9%, WRN helicase inh -7.0%, Pol kappa inh 4.1% and Pol eta inh -20.2%.
For O=C(CCc1ccc(O)cc1)c1c(O)cc(O)cc1O the results were Pol iota inh -21.2%[58.9 µM], POLB inh 7.08µM*, WRN helicase inh -3.4%, Pol kappa inh inconclusive and Pol eta inh -1.1%[57.1 µM].
CC(=O)NC1=C(C#N)CCC1 was read as Pol iota inh 17.4% and Pol kappa inh 9.8%.
For O=C(/C=C/c1ccc(O)cc1)OC[C@H]1O[C@@H](Oc2c(-c3ccc(O)cc3)oc3cc(O)cc(O)c3c2=O)[C@H](O)[C@@H](O)[C@@H]1O the results were Pol kappa inh -4.6%[60.1 µM].
COc1ccc(C(=O)OCC(=O)NCc2ccco2)cc1OC was read as Pol iota inh 20µM*, POLB inh 10µM*, WRN helicase inh inconclusive, Pol kappa inh 79.4µM* and Pol eta inh 11.2µM*.
`COC1=C(Nc2ccc(O)cc2)C(=O)c2ccccc2C1=O` gave Pol iota inh 25.1µM*, POLB inh inconclusive, WRN helicase inh -16.1%, Pol kappa inh -16.9% and Pol eta inh -10.7%.
N=c1c(C(=O)NCc2ccc3c(c2)OCO3)cc2c(=O)n3ccccc3nc2n1Cc1cccnc1 was read as Pol iota inh 39.8µM*, POLB inh 39.8µM*, WRN helicase inh -15.2%, Pol kappa inh -20.1% and Pol eta inh inconclusive.
Screening O=S(=O)(Nc1c(Br)cc(Br)c2cccnc12)C1CC1 returned Pol iota inh 12.6µM* and Pol kappa inh 11.5%.
Screening CCOC(=O)c1c(NC(=O)C2CC(Cl)=CCC2C(=O)O)sc2c1CCCCC2 (stereo unspecified) returned Pol iota inh -1.5%, POLB inh 35.5µM*, WRN helicase inh -18.8%, Pol kappa inh -23.4% and Pol eta inh -10.5%.
`Cc1ccc(NC(=O)c2cc(NC(=O)c3ccco3)ccc2N2CCOCC2)cc1` gave Pol iota inh 23.1%, POLB inh 1.2%, WRN helicase inh 1.6%, Pol kappa inh -11.4% and Pol eta inh -1.7%.
For Cc1cc(C(=O)COc2cccc3cccnc23)c(C)n1C the results were Pol iota inh 8.1%, POLB inh 11.2µM*, WRN helicase inh 6.4%, Pol kappa inh -11.6% and Pol eta inh inconclusive.
O=C(CSc1nnc(-c2ccco2)n1CC1CCCO1)c1ccc(F)cc1 (stereo unspecified) was read as Pol iota inh inconclusive, POLB inh 26.2%, WRN helicase inh 79.4µM*, Pol kappa inh -10.1% and Pol eta inh -2.1%.
For CCc1ccc(CN2C(=O)c3ccccc3C2C(=O)NCCc2ccc(OC)c(OC)c2)cc1 (stereo unspecified) the results were Pol iota inh 39.5%, POLB inh 3.0%, Pol kappa inh -2.0%[60.1 µM] and Pol eta inh -19.2%.
`N#C/C(=C/c1ccc(N2CCOCC2)o1)c1nc2ccccc2[nH]1` gave Pol iota inh 7.5%, POLB inh inconclusive, WRN helicase inh 56.2µM*, Pol kappa inh -20.2% and Pol eta inh inconclusive.
Screening CN(CC(=O)Nc1cccc(F)c1)C(=O)c1ccc(OCc2cn3ccccc3n2)cc1 returned Pol iota inh 44.7µM*, WRN helicase inh -4.8%[11.6 µM], Pol kappa inh -28.9% and Pol eta inh -16.7%.
For Cn1ccnc1C(O)c1ccccc1 (stereo unspecified) the results were Pol iota inh -4.6%, POLB inh -0.3%, WRN helicase inh -1.4%, Pol kappa inh 5.0% and Pol eta inh -8.1%.
